Experimental data as given in PubChem BioAssay (NCATS).
Inconclusive results are not listed. Activity calls are given as the source filed them. Unless noted, calls follow the shape of the dose curve; as a rule, active = well fitted curve in either direction with a large enough effect (not every such curve was filed as active); inconclusive = small, poorly fitted or top-dose-only effect, or another doubt; inactive = flat fitted curve, though single readings scatter.

Tests used:
[1] = AP1 Signaling Pathway (AID 357); settings: ME-180 AP-1-bla reporter, EGF-induced, beta-lactamase ratio, 5 h; at 17.2 µM (top of the series) unless noted;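 also: ME-180 reporter cells stimulated with EGF at its EC50 level; % is scaled to controls: 0 for no effect and ±100 for the full control effect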
Summary of the method: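 Titration-series screen for positive or negative modulators of EC50 EGF-induced signaling in ME-180 cells carrying an AP-1-driven beta-lactamase reporter. After 5 hours at 37 degrees Celsius, CCF4 460nm/530nm emission ratio gave %Activity; AC50 values derived.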

[2] = NFAT Signaling Pathway (AID 444); settings: Jurkat NFAT-bla M1, carbachol, beta-lactamase ratio, 5 h; at 17.2 µM (top of the series) unless noted;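 also: carbachol stimulus at about its EC50 of 1 µM final; % is scaled to controls: 0 for no effect and ±100 for the full control effect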
Summary of the method: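 Jurkat cells carrying an NFAT-driven β-lactamase reporter and co-transfected muscarinic M1 receptor were treated with compound plus carbachol (1 uM final, an EC50 level) for 5 h at 37 °C. CCF4 loading followed for 1 h at RT; 460/530 nm ratio gave %activity.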

[3] = Stat Signaling Pathway (AID 446);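 also: ME-180 cervical cancer cells given 40 pM IL-6 alongside compound; SIE-controlled beta-lactamase reporter measured as 460/530 nm FRET emission ratio; % is scaled to controls: 0 for no effect and ±100 for the full control effect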
Summary of the method: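 Reporter line: ME-180 cervical carcinoma, SIE-beta-lactamase. Treatment: compound with 40 pM IL-6, 5 hrs, 37 C, in low-serum OPTI-MEM with 10 mM HEPES pH 7.3. Detection: 460/530 nm fluorescence.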

[4] = target: Glucocorticoid receptor (Homo sapiens) (UniProt P04150); test: GR-GFP Redistribution (AID 450;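 active = compounds whose dose series gives a full or clear partial fitted curve of increased nuclear translocation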; also: potency is read from the fitted curve at half-maximal effect); settings: U2OS GR-GFP nuclear translocation, laser cytometry, 2 h
Glucocorticoid receptor (Homo sapiens), sequence (P04150 whole entry, looked up): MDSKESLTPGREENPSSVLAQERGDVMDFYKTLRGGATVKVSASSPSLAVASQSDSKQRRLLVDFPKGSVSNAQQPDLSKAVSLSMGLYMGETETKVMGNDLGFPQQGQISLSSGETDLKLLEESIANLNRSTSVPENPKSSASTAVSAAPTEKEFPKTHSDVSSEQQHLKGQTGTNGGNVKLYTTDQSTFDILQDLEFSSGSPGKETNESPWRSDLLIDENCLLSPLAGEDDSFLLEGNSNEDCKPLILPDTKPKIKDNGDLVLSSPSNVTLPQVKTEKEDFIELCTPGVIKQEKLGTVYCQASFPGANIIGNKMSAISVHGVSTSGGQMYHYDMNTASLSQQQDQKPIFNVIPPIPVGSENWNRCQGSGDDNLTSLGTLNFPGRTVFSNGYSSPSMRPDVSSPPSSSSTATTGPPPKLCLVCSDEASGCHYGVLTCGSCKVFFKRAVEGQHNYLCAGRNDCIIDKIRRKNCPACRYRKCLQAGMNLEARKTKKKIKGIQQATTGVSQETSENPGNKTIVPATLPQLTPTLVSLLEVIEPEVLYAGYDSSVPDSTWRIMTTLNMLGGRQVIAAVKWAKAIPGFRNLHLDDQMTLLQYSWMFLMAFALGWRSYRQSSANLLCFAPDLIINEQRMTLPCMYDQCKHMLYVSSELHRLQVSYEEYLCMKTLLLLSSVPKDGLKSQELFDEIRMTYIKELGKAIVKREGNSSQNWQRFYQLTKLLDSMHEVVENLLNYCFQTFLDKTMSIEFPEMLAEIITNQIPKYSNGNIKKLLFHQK

O=c1[nH]c2ccccc2c(=O)n1-c1cccc(Cl)c1
inactive: activity change, negative = inhibition [1] 24.2% | activity change, negative = inhibition [2] -3.58% | outcome [3] | Potency [4] > 20.6 µM

COc1ccc(C2SCC(=O)Nc3c2c(=O)[nH]n3C2CCCCC2)cc1 (stereo not drawn)
inactive: activity change, negative = inhibition [1] -14.7% | activity change, negative = inhibition [2] 0.11% | outcome [3] | Potency [4] > 20.6 µM

O=c1[nH]c(O)c(C=NC2CCN(Cc3ccccc3)CC2)c(=O)[nH]1
inactive: activity change, negative = inhibition [1] 5.09% | activity change, negative = inhibition [2] -19.6% | outcome [3] | Potency [4] > 20.6 µM

CCCCc1nc2ccccc2c(=O)n1-c1ccccc1O
inactive: activity change, negative = inhibition [1] -4.36% | activity change, negative = inhibition [2] -4.7% | outcome [3] | Potency [4] > 20.6 µM

Nc1ccc(C2(c3ccc(N)cc3)CN3CCC2CC3)cc1
inactive: activity change, negative = inhibition [1] 7.52% | activity change, negative = inhibition [2] -2.19% | outcome [3] | Potency [4] > 20.6 µM

O=c1[nH]c(=O)n(C2CCCCC2)c(O)c1C=NCCCn1ccnc1
inactive: activity change, negative = inhibition [1] 0.159% | activity change, negative = inhibition [2] -4.42% | outcome [3] | Potency [4] > 20.6 µM

Cc1ccc(C)c(C2(O)CC(C)N(C)CC2C)c1 (stereo not drawn)
inactive: activity change, negative = inhibition [1] 22.9% | activity change, negative = inhibition [2] 9.11% | outcome [3] | Potency [4] > 20.6 µM

CN(C)CCc1nn[nH]n1
inactive: activity change, negative = inhibition [1] 1.85% | activity change, negative = inhibition [2] -0.26% | outcome [3] | Potency [4] > 20.6 µM

COc1cccc(CN2CCN(C(=O)COc3ccc4ccccc4c3)CC2)c1
inactive: activity change, negative = inhibition [1] 2% | activity change, negative = inhibition [2] 13.9% | outcome [3] | Potency [4] > 20.6 µM

COc1cccc(-n2c(C)nc3ccccc3c2=O)c1
inactive: activity change, negative = inhibition [1] 10.2% | activity change, negative = inhibition [2] 3.48% | outcome [3] | Potency [4] > 20.6 µM

CCCCNC(=O)Nc1ccc(C(O)(C(=O)OCC)C(F)(F)F)cc1 (stereo not drawn)
inactive: activity change, negative = inhibition [1] -5.83% | activity change, negative = inhibition [2] 30% | outcome [3] | Potency [4] > 20.6 µM

CCCCOCCCn1c(N)c(C(=O)OC(C)COC)c2nc3ccccc3nc21 (stereo not drawn)
inactive: activity change, negative = inhibition [1] -11.7% | activity change, negative = inhibition [2] 29.2% | outcome [3] | Potency [4] > 20.6 µM

CC(=O)[C@@]1(O)CC[C@H]2[C@@H]3CC=C4C[C@@H](O)CC[C@]4(C)[C@H]3CC[C@@]21C
inactive: activity change, negative = inhibition [1] 0.531% | activity change, negative = inhibition [2] 10.8% | outcome [3] | Potency [4] > 20.6 µM

CC(=O)OC1(Cc2ccccc2)CN2CCC1c1ccccc12 (stereo not drawn)
inactive: activity change, negative = inhibition [1] -0.0283% | activity change, negative = inhibition [2] -23.5% | outcome [3] | Potency [4] > 46 µM

O=C1c2ccccc2C(=O)N1Cc1nc2ccccc2c(=O)n1-c1cccnc1
inactive: activity change, negative = inhibition [1] 24% | activity change, negative = inhibition [2] -3.03% | outcome [3] | Potency [4] > 20.6 µM

Nc1ncc(P(=S)(N2CCOCC2)N2CCOCC2)s1
inactive: activity change, negative = inhibition [1] 10.9% | activity change, negative = inhibition [2] 4.78% | outcome [3] | Potency [4] > 20.6 µM

COc1ccccc1-n1c(O)c(C=NCCCn2ccnc2)c(=O)[nH]c1=O
inactive: activity change, negative = inhibition [1] 6.21% | activity change, negative = inhibition [2] 10.5% | outcome [3] | Potency [4] > 20.6 µM
